# Compound activity deposited in PubChem BioAssay by ICCB-Longwood Screening Facility, Harvard Medical School.
# S aureus helic = S. aureus DNA helicase inhibition | purified S. aureus helicase, fluorescence unwinding assay | inhibition, % (no concentration beside the values) | actives 0.05% (n = 120,000); in the data active means inhibition above about 25%, passing the limit was not always enough;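 further: 0% = mean of negative control wells and 100% = mean of positive control wells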
# HCMV NEC inh = inhibitors of HCMV UL50-UL53 nuclear egress complex interaction. HTRF UL50-UL53 interaction, normalized percent inhibition. actives 0.15% (n = 190,000). AID 1918969. inhibition, % (no concentration beside the values); in the data active means inhibition above about 27%, passing the limit was not always enough
# Sa growth inh = blocks Staphylococcus aureus growth; relative growth, % (test concentration not listed); S. aureus RN4220 growth, OD600, 20 h, 42 °C; stronger effect = lower value; actives 0.53% (n = 170,000); AID 720641;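 active means relative growth at most 50% at the other temperature and 20+ points below 30 °C, or under 10% at both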
# Active calls of the source: *; · = not tested or not shown; ! = repeats disagree. Many of the other results were omitted from the sample, so hits are more common in it than they were.
SMILES,S aureus helic,HCMV NEC inh,Sa growth inh
NC1=CC(=O)c2ccccc2C1=O,-5.0,-238.8,0.6*
CC(C)(C)C1CCc2nc(NC(=O)c3ccc([N+](=O)[O-])cc3)sc2C1 (stereo unspecified),·,-0.1,95.2
Cc1cccc(CS(=O)(=O)c2ncc(Cl)c(C(=O)Nc3nnc(C(C)C)s3)n2)c1,·,-37.8,5.0*
Cc1cccc(Cn2nnc3c(=O)[nH]c(C4CCN(C(=O)c5ccc(F)cc5)CC4)nc32)c1,·,11.1,2.7*
Cc1c(C(=O)CN2CCN(C(=O)Nc3ccccc3Br)CC2)c2ccccc2n1C,·,-12.4,·
Cc1cc(OC(=O)c2cc(-c3ccc4c(c3)OCCO4)on2)ccc1Cl,·,-3.4,109.6
CCC[C@@H]1C[C@@H](C(=O)N[C@@H]([C@H]2O[C@H](SC)[C@H](O)[C@@H](O)[C@H]2O)[C@H](C)Cl)N(C)C1,·,-32.0,-0.8*
Cc1nc(N(C)C)cc(N2CCN(C(=O)c3ccccc3C)CC2)n1,·,-29.8,·
O=C1C=C(c2ccccc2)C(=O)c2ccccc21,·,-31.2,3.8*
Cc1cc(C(=O)O)ccc1-n1c(C)ccc1C,-22.0,34.3*,82.5
Cc1ccc(NC(=O)Cc2ccc(NC3=NC4CS(=O)(=O)CC4S3)cc2)cc1 (stereo unspecified),6.0,2.5,87.3
O=C1C=C(Cc2ccc(F)cc2)C(=O)c2ccccc21,5.0,-23.6,0.2*
CCOc1ccc(C(=O)N2CC(C)CC(C)C2)cc1 (stereo unspecified),0.0,-4.9,86.8
CC1=NC(=O)CN1c1ccc(N)cc1,6.0,·,105.0
COC(=O)c1ccc2c(c1)C1C=CCC1C(c1cccc3ccccc13)N2 (stereo unspecified),·,-24.5,·
CCC[C@@H]1C[C@@H](C(=O)N[C@@H](C2O[C@H](SC)[C@H](O)[C@@H](O)[C@H]2O)[C@H](C)Cl)N(C)C1 (stereo partly specified),·,-14.7,-1.1*
Cc1ccc(C2(O)C(=O)c3ccccc3C2=O)c(O)c1C,·,-1.2,109.3
O=C1C(=Cc2ccc(F)cc2)C(=O)c2ccccc21,·,-11.9,102.2
Cc1ccc(CS(=O)(=O)c2ncc(Cl)c(C(=O)Nc3nnc(C(C)C)s3)n2)cc1,·,-41.9,5.6*
Cc1ccccc1-n1nnnc1Sc1nnnn1-c1ccccc1,9.0,39.7*,56.3
Cc1ccc(C(=O)O)cc1-n1c(C)ccc1-c1ccccc1,·,6.5,104.9
Oc1cc2c(cc1C(Nc1ccccn1)c1ccc3c(c1)OCO3)OCO2 (stereo unspecified),4.0,2.3,0.6*
CC(C)c1ccc(NC(=O)CSc2ncn[nH]2)cc1,-7.0,-40.3,94.2
Cc1cc(Nc2ccccc2C)nc(-n2nc(C)cc2C)n1,·,·,-0.2*
CCCc1cc(=O)n2[nH]cc(-c3ccc(Cl)cc3)c2n1,36.0,1.0,-0.6*
SMILES,S aureus helic,HCMV NEC inh,Sa growth inh
Cc1cc(O)ccc1Sc1ccc(O)cc1C,-10.0,-7.0,30.2*
O=C(O)C1=CC(=C(c2ccc(O)c(C(=O)O)c2)c2ccc(O)c(C(=O)O)c2)C=CC1=O,·,122.8*,·
CCN(CC)c1nc(N)c2c(N)nc3c(c2c1C#N)C(=O)CN3Cc1ccccc1,-14.0,5.2,104.1
CCc1nnc(NC(=O)c2nc(S(=O)(=O)Cc3ccc(C)cc3)ncc2Cl)s1,·,-48.2,11.1
Cc1cc(C)cc(Nc2nc3cc(Cl)c(Cl)cc3nc2-n2nc(C)cc2C)c1,·,-4.5,104.1
CCCCc1cc(=O)oc2cc(C)cc(O)c12,2.0,-7.2,27.2
OC[C@H]1OC([S-])[C@H](O)[C@@H](O)[C@@H]1O.[Au+] (stereo partly specified),·,58.0*,94.5
Cc1cccnc1NC(=O)c1ccccc1C(=O)O,2.0,7.3,96.0
CCN(CC)CCCNc1nc2cc(OC)c(OC)cc2c2nc(-c3cccnc3)nn12,43.0,-2.3,93.5
Cn1nc(C(=O)Nc2ccc(Br)cc2)c(Cl)c1C(F)(F)F,·,-3.5,·
O=C(Nc1ccccc1)Nc1nnc(C(F)(F)F)s1,·,-18.9,1.1*
NC(=O)C1CCN(c2nc3c(S(=O)(=O)c4ccccc4)nnn3c3ccsc23)CC1,·,-0.4,·
N#CCOc1nc(OCC#N)nc(OCC#N)n1,-9.0,25.4,27.6*
Cc1cc(C)c(S(=O)(=O)N2CCc3cc4ccccc4nc32)c(C)c1,·,-11.6,·
COc1ccc(C2CC(=O)C3=C(C2)Nc2ccccc2NC3c2cc3c(cc2[N+](=O)[O-])OCO3)cc1OC (stereo unspecified),·,-27.9,·
O=C(NCCc1ccc(Cl)cc1)c1ccc(CS(=O)Cc2cccc(Cl)c2)o1 (stereo unspecified),·,·,7.4*
N#CC1=C(SCC(=O)NCc2ccccc2)NC2=C(C(=O)CCC2)C1c1ccco1 (stereo unspecified),-11.0,-20.6,·
O=c1[nH]c(=O)n([C@H]2C[C@H](O)C(CO)O2)cc1I (stereo partly specified),·,-53.3,·
CN(C)S(=O)(=O)c1cccc(C(=O)Oc2ccc3c(c2)OCO3)c1,-3.0,-33.5,79.0
Cn1c(=O)c2sccc2n2c(CCCC(=O)NCCc3ccc(Cl)cc3)nnc12,10.0,-27.3,98.4
Nc1c(-c2nc(-c3ccc4c(c3)OCO4)no2)nnn1-c1ccc(C(F)(F)F)c(Cl)c1,-27.0,-74.4,101.2
NS(=O)(=O)c1ccc(NC(=O)c2ccc(-n3nnc4cccnc43)cc2)cc1,·,-6.8,·
CC1N=C2c3ccccc3N=C(SC(C)C(=O)Nc3ccccc3)N2C1=O (stereo unspecified),·,-12.1,·
O=C1c2ccccc2-[n+]2ccc3c([nH]c4ccccc43)c21,·,60.8*,·
CCc1cc(C(Nc2cc(C)ccn2)c2ccc3c(c2)OCO3)c(NC(=O)c2ccccc2)s1 (stereo unspecified),·,-23.7,·
SMILES,S aureus helic,HCMV NEC inh,Sa growth inh
CC(C)(C)c1csc(NC(=O)CSC2=NCCS2)n1,-3.0,4.4,87.5
O=C(Nc1ccc(Cl)cc1)C1CCN(c2ccccc2)C1=O (stereo unspecified),·,-25.9,·
Cc1[nH]c2ccc(C(=O)OCc3nnc(-c4ccccc4)o3)cc2c1C,-4.0,2.9,84.8
Cn1nc(C(=O)N2CCCc3ccccc32)c2ccccc2c1=O,-1.0,-23.8,93.8
COc1ccc(OC)c(NC(=O)CSc2ncnc3nc(N(C)C)sc23)c1,·,-14.3,·
Cc1ccc(CCNC(=O)c2cc(C)[nH]n2)cc1,-21.0,-8.8,107.7
CCCCC(=O)OC1=C(C(=O)c2ccccc2)N(CC)S(=O)(=O)c2ccccc21,·,6.0,15.1
O=C(O)C(=O)/C=C(\O)c1ccccc1,·,-11.8,93.0
CN(Cc1ccccc1)C(=O)Cn1cnc2onc(-c3ccc(Cl)cc3)c2c1=O,-27.0,5.9,98.7
O=C1c2ccccc2C(=O)c2c1oc1c3c(ccc21)OCN(CCCn1ccnc1)C3,24.0,-72.2,5.8*
Nc1ccccc1NCCc1ccccc1,-75.0,-11.2,9.1*
O=C(CCN1C(=O)COc2ccccc21)Nc1ccc2c(c1)OCCCO2,-3.0,7.6,107.6
COc1cccc(-c2nnc(NC(=O)c3ccc(S(=O)(=O)N(Cc4ccccc4)C(C)C)cc3)o2)c1,-3.0,9.1,0.4*
COc1cccc(C(=O)Nc2cccc(-c3ccc(N4CCN(C)CC4)nn3)c2)c1,17.0,-13.5,98.5
COC(=O)c1ccc2c(c1)NC(=O)C1CCCN21 (stereo unspecified),·,-4.9,·
Cc1ccc(C)c(C(=O)N2CCC(c3nc4c(nnn4Cc4ccccc4)c(=O)[nH]3)CC2)c1,·,10.0,3.7*
CO[C@@H]1[C@@H](OC(N)=O)[C@@H](O)[C@H](Oc2ccc3c(O)c(NC(=O)c4ccc(O)c(CC=C(C)C)c4)c(=O)oc3c2C)OC1(C)C,·,-6.6,-0.8*
O=C(c1ccccc1)N1CCCC(c2nc3c(nnn3Cc3ccc(F)cc3F)c(=O)[nH]2)C1 (stereo unspecified),·,-9.5,91.1
Cc1ccc(C(=O)O)cc1-n1c(C)ccc1C,2.0,-2.6,85.9
CC(C)(Oc1ccc(Cl)cc1)C(=O)Nc1nnc(C(F)(F)F)s1,32.0,-13.8,-1.1*
NC(=O)N/N=C/c1cn(-c2ccccc2)nc1-c1ccccc1,-5.0,-5.5,82.8
CC(=O)Nc1ccccc1NC(=O)c1cccs1,13.0,10.3,107.8
